# Assay results as given in publication PMC7862700, “An all-to-all approach to the identification of sequence-specific readers for epigenetic DNA modifications on cytosine”.
# What was measured:
# Experiment in all cases: DAPPL (digital affinity profiling via proximity ligation, sequencing); 10 mM Tris-HCl pH 7.5, 50 mM NaCl, 1 mM DTT, 4% glycerol, room temperature, 30 min; GST-TFs on glutathione beads, 16-mer random dsDNA library, 0.1% formaldehyde crosslink after washing; high values mean tight binding
# [1] = biological target: T1, FEV (Homo sapiens, UniProt Q99581 1-238); settings: protein: recombinant; tags: N-terminal GST; dsDNA, one strand shown
# T1 sequence: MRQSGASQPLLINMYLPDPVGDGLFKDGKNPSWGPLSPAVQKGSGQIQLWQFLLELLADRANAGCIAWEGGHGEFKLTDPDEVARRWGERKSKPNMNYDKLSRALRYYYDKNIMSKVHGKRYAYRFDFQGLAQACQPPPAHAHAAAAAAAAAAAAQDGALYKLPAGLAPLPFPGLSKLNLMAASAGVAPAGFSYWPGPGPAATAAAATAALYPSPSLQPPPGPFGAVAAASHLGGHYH
# Method in brief: (§1)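 The binding signal reported is, for every hexamer, its read frequency for a factor over its read frequency for the tag-only sample. Reads came from pools of yeast-expressed, GST-fused human transcription factors on glutathione beads, barcoded with DNA and mixed with that sample, which were incubated with 200 nmole of a random double-stranded 16-mer DNA library in Tris/NaCl/DTT/glycerol buffer at room temperature for 30 min. After washing, the pools were crosslinked with 0.1% formaldehyde, proximity-ligated with BsaI/T4 ligase for 1 h at 37 °C, PCR-amplified and sequenced on an Illumina NextSeq500.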
# [2] = biological target: ETV5 (Homo sapiens, UniProt P41161 1-510); settings: protein: recombinant; tags: N-terminal GST; dsDNA, one strand shown
# Sequence of ETV5 (P41161 whole entry): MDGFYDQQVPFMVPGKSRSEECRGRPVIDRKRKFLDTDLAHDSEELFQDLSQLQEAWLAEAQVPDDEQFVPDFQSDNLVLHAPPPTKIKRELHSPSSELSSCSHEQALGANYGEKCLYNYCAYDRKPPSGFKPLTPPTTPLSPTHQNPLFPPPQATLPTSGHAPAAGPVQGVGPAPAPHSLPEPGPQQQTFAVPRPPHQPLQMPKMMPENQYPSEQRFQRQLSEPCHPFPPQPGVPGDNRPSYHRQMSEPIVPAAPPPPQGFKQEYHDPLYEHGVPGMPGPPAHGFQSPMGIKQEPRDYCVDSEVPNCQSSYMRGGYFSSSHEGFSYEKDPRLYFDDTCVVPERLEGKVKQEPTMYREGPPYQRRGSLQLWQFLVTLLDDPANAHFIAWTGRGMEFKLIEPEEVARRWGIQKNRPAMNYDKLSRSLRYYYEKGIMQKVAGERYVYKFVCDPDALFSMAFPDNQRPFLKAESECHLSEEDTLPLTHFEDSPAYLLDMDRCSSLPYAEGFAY
# Method in brief: as §1
# [3] = biological target: HSF1 (Homo sapiens, UniProt Q00613 1-529); settings: protein: recombinant; tags: N-terminal GST; chain copies: 3; dsDNA, one strand shown
# Sequence of HSF1 (Q00613 whole entry): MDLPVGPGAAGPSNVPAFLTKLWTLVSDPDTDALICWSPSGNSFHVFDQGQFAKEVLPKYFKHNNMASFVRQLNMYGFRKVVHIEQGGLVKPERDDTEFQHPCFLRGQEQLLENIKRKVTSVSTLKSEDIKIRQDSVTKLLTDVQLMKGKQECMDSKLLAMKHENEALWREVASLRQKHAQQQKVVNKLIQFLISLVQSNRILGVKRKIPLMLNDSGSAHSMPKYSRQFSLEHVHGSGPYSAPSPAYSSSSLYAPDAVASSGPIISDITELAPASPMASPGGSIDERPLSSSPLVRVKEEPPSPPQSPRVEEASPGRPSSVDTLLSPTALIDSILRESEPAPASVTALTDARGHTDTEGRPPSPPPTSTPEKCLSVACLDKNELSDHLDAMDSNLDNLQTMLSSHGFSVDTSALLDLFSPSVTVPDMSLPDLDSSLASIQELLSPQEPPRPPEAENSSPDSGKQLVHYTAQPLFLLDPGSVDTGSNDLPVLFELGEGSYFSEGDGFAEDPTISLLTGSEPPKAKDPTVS
# Method in brief: as §1
# [4] = biological target: T2, SPIC (Homo sapiens, UniProt Q8N5J4 1-248); settings: protein: recombinant; tags: N-terminal GST; dsDNA, one strand shown
# T2 sequence: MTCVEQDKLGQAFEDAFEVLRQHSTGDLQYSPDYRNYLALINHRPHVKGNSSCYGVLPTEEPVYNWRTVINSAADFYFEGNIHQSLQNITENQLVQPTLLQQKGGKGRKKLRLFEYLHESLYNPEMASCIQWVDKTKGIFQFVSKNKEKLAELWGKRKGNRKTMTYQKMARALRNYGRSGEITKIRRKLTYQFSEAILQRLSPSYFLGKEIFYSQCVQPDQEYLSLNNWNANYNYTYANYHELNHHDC
# Method in brief: as §1
# [5] = biological target: ELF4 (Homo sapiens, UniProt Q99607 1-663); settings: protein: recombinant; tags: N-terminal GST; dsDNA, one strand shown
# Sequence of ELF4 (Q99607 whole entry): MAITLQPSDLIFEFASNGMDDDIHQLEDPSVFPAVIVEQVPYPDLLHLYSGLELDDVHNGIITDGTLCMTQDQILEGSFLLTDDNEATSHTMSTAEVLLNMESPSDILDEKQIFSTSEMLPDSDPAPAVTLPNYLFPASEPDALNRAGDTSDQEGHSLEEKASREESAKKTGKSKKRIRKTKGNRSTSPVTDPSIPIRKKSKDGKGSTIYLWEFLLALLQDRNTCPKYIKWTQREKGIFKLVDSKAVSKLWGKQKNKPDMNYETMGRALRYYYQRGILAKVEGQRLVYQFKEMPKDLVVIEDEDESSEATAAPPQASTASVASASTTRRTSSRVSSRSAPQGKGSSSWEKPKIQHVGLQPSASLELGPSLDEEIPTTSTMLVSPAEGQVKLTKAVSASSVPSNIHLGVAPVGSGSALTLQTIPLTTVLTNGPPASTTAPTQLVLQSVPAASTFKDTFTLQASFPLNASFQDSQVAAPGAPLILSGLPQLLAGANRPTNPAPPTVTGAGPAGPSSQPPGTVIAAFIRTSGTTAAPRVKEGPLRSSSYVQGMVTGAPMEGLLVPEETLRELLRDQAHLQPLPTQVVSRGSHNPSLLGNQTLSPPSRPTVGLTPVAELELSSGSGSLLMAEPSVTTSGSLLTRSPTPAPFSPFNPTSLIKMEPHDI
# Method in brief: as §1
# [6] = biological target: T3, ELK4 (Homo sapiens, UniProt P28324-2 1-405); settings: protein: recombinant; tags: N-terminal GST; dsDNA, one strand shown
# T3 sequence: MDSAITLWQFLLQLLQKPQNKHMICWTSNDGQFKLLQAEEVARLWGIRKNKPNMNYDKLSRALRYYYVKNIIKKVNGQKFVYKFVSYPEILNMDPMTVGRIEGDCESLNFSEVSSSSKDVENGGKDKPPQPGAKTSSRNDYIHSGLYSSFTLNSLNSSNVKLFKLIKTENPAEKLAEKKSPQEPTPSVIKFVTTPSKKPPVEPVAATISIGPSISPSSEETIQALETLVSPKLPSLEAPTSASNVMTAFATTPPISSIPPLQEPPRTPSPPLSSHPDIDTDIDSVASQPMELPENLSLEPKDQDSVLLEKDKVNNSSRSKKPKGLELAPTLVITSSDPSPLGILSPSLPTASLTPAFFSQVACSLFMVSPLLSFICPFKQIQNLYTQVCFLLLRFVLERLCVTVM
# Method in brief: as §1
# [7] = biological target: T4, ETV2 (Homo sapiens, UniProt O00321 1-342); settings: protein: recombinant; tags: N-terminal GST; dsDNA, one strand shown
# T4 sequence: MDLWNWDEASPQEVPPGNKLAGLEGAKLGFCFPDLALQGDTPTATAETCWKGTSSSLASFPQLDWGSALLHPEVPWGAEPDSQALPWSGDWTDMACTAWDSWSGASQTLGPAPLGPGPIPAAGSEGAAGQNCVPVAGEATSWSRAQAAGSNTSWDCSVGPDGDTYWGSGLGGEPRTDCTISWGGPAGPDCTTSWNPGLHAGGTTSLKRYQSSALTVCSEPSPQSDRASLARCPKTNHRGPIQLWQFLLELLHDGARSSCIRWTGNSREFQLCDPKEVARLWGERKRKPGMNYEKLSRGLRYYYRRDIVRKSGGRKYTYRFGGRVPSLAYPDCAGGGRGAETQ
# Method in brief: as §1
# [8] = biological target: T5, ELF3 (Homo sapiens, UniProt P78545 1-371); settings: protein: recombinant; tags: N-terminal GST; dsDNA, one strand shown
# T5 sequence: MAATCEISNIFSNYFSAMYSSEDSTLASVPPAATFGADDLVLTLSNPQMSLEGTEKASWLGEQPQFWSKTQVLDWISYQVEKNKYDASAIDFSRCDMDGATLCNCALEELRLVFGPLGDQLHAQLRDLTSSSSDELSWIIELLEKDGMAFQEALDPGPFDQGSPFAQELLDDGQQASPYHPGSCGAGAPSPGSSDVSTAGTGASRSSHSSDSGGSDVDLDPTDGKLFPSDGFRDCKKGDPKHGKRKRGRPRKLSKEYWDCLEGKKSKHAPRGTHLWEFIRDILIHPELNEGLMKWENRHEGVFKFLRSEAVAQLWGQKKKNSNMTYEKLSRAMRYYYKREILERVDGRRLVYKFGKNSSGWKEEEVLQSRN
# Method in brief: as §1
# [9] = biological target: CRX (Homo sapiens, UniProt O43186 1-299); settings: protein: recombinant; tags: N-terminal GST; dsDNA, one strand shown
# Sequence of CRX (O43186 whole entry): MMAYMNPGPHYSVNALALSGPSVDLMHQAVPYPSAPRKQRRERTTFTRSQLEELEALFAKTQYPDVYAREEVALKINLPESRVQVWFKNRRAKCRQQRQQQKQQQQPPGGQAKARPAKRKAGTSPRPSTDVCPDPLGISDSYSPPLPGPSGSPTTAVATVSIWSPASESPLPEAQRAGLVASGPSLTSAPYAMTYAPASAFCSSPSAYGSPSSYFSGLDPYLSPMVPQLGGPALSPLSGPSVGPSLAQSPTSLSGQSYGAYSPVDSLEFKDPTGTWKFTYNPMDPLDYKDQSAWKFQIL
# Method in brief: as §1
# [10] = biological target: ETV1 (Homo sapiens, UniProt P50549 1-477); settings: protein: recombinant; tags: N-terminal GST; dsDNA, one strand shown
# Sequence of ETV1 (P50549 whole entry): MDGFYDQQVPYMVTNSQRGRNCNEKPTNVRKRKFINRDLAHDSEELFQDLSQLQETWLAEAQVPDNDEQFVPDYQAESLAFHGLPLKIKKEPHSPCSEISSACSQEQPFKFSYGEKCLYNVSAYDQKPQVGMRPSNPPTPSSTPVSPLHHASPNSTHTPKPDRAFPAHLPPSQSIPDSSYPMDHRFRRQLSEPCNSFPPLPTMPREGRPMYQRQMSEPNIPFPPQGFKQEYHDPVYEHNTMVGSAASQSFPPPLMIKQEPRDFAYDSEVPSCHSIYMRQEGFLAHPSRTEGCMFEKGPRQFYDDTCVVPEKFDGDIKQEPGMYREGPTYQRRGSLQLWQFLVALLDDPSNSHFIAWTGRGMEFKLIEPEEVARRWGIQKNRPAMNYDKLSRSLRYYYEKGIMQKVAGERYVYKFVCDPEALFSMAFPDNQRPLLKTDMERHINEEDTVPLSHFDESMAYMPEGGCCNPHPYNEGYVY
# Method in brief: as §1
# [11] = biological target: T6, ERF (Homo sapiens, UniProt P50548 1-548); settings: protein: recombinant; tags: N-terminal GST; dsDNA, one strand shown
# T6 sequence: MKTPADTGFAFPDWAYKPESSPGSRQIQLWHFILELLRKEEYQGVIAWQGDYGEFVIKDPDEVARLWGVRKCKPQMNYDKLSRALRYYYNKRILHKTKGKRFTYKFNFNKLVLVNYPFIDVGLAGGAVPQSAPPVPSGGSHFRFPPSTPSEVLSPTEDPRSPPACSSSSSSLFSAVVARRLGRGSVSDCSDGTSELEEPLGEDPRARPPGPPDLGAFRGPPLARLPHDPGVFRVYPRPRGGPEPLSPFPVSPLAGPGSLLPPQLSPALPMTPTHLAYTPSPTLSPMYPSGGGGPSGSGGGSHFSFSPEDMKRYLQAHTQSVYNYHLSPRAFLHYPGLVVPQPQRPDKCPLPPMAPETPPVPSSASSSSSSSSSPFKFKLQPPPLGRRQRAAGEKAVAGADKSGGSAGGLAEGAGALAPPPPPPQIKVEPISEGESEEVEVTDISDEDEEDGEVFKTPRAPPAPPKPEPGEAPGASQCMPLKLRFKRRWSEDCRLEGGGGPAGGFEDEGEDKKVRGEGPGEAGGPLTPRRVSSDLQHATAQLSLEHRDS
# Method in brief: as §1
# [12] = biological target: T7, ETV3L (Homo sapiens, UniProt Q6ZN32 1-361); settings: protein: recombinant; tags: N-terminal GST; dsDNA, one strand shown
# T7 sequence: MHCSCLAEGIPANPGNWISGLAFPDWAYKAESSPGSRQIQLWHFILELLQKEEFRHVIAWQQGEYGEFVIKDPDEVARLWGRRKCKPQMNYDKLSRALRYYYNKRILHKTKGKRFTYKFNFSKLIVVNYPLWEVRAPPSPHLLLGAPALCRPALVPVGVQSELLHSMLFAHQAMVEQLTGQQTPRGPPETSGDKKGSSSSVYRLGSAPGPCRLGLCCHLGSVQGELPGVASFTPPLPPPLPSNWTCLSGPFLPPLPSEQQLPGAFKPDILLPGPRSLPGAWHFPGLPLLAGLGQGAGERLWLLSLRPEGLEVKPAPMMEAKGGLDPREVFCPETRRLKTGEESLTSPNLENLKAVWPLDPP
# Method in brief: as §1
# [13] = biological target: T8, ETS2 (Homo sapiens, UniProt P15036 1-469); settings: protein: recombinant; tags: N-terminal GST; dsDNA, one strand shown
# T8 sequence: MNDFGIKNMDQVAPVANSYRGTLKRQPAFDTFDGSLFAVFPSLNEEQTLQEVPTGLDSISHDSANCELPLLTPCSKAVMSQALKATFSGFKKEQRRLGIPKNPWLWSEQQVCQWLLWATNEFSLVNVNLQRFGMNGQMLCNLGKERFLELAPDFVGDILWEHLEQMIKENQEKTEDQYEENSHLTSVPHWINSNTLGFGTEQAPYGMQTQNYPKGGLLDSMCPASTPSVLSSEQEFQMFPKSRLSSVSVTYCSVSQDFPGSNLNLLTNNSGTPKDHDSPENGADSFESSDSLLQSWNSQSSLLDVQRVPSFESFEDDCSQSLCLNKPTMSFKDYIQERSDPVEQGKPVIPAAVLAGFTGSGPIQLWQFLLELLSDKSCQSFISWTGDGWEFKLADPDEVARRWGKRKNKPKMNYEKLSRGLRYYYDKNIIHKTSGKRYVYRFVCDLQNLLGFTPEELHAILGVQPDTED
# Method in brief: as §1
# [14] = biological target: T9, SPDEF (Homo sapiens, UniProt O95238 1-335); settings: protein: recombinant; tags: N-terminal GST; dsDNA, one strand shown
# T9 sequence: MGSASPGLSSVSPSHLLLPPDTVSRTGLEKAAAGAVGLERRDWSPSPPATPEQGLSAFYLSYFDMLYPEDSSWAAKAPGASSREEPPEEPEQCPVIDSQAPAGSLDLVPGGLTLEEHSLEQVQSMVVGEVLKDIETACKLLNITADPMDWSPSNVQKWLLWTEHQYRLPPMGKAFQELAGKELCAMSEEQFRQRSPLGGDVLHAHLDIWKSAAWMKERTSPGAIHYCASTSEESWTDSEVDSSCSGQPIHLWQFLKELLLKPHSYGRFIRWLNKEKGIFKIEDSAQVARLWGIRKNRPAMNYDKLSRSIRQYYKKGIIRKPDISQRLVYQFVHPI
# Method in brief: as §1
# [15] = biological target: T10, ETV7 (Homo sapiens, UniProt Q9Y603 1-341); settings: protein: recombinant; tags: N-terminal GST; dsDNA, one strand shown
# T10 sequence: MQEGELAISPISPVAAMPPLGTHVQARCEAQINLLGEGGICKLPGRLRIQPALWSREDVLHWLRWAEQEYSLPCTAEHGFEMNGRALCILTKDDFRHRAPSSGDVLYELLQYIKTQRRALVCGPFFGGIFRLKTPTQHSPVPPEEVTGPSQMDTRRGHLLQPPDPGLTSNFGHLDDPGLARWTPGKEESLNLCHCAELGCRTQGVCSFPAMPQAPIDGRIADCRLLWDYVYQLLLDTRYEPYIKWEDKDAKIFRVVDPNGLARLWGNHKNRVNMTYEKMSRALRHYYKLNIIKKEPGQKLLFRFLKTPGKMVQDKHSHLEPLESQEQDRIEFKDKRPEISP
# Method in brief: as §1
# [16] = biological target: T11, ELF5 (Homo sapiens, UniProt Q9UKW6-2 1-255); settings: protein: recombinant; tags: N-terminal GST; dsDNA, one strand shown
# T11 sequence: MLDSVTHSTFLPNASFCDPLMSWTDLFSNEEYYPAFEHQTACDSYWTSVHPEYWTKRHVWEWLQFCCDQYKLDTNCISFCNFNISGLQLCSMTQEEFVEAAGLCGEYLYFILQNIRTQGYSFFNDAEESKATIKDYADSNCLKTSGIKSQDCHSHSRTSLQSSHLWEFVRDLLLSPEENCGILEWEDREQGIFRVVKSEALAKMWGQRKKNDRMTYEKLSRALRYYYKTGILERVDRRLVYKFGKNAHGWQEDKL
# Method in brief: as §1
# [17] = biological target: T12, ETV3 (Homo sapiens, UniProt P41162-2 1-143); settings: protein: recombinant; tags: N-terminal GST; dsDNA, one strand shown
# T12 sequence: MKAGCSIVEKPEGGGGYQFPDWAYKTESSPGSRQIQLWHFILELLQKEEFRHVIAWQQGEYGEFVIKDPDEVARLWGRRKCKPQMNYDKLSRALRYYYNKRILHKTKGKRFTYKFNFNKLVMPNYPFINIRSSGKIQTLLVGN
# Method in brief: as §1
# [18] = biological target: ETV6 (Homo sapiens, UniProt P41212 1-452); settings: protein: recombinant; tags: N-terminal GST; dsDNA, one strand shown
# Sequence of ETV6 (P41212 whole entry): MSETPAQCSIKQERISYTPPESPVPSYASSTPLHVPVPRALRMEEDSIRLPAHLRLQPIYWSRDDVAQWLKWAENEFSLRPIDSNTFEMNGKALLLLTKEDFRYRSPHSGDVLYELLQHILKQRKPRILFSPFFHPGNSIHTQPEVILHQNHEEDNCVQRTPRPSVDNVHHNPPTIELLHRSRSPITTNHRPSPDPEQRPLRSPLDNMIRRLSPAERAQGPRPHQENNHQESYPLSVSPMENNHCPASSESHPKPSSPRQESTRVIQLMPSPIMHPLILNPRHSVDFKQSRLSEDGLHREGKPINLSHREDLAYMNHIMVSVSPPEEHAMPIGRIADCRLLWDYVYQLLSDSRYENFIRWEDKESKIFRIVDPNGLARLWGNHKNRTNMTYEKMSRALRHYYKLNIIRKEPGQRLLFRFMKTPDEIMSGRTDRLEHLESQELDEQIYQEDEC
# Method in brief: as §1
sequence,measurement,setting,value
CTTAGA,binding signal,[1],"1.15 fold enrichment (6-mer frequency, TF over GST control)"
same,binding signal,[2],"1.06 fold enrichment (6-mer frequency, TF over GST control)"
same,binding signal,[3],"1.53 fold enrichment (6-mer frequency, TF over GST control)"
same,binding signal,[4],"1.27 fold enrichment (6-mer frequency, TF over GST control)"
same,binding signal,[5],"1.09 fold enrichment (6-mer frequency, TF over GST control)"
same,binding signal,[6],"1.24 fold enrichment (6-mer frequency, TF over GST control)"
same,binding signal,[7],"1.15 fold enrichment (6-mer frequency, TF over GST control)"
same,binding signal,[8],"1.07 fold enrichment (6-mer frequency, TF over GST control)"
same,binding signal,[9],"1.69 fold enrichment (6-mer frequency, TF over GST control)"
same,binding signal,[10],"1.14 fold enrichment (6-mer frequency, TF over GST control)"
same,binding signal,[11],"1.18 fold enrichment (6-mer frequency, TF over GST control)"
same,binding signal,[12],"1.17 fold enrichment (6-mer frequency, TF over GST control)"
same,binding signal,[13],"1.06 fold enrichment (6-mer frequency, TF over GST control)"
same,binding signal,[14],"1.16 fold enrichment (6-mer frequency, TF over GST control)"
same,binding signal,[15],"1.07 fold enrichment (6-mer frequency, TF over GST control)"
same,binding signal,[16],"1.04 fold enrichment (6-mer frequency, TF over GST control)"
same,binding signal,[17],"1.07 fold enrichment (6-mer frequency, TF over GST control)"
same,binding signal,[18],"1.11 fold enrichment (6-mer frequency, TF over GST control)"
